According to ChEMBL document CHEMBL3988442, “University of Dundee, Small-Polar-MMV Screening Library” (2021):
Among all 48,000 compounds or so, about 13,000 (27%) showed an effect of 50% or more. Some of the results follow.

tested on: Wolbachia pipientis; experiment: Anti-Wolbachia Cell-Based Screen; assay type: functional; parameters: scale not given: in the data most compounds retested in dose-response had high values; conditions: 5 µM

Compared with Cc1nc2c(c(N3CCC(O)(CN4CCCC4)CC3)n1)CCN(C)CC2, Cc1cnn(CC2CCCN2c2ncnc3c2CCC3)c1 (configuration not stated) is higher in “Percent Effect” value: -16.37% for the first, 7.449% for the second.

Going from Cc1c(C2CCCN(C(=O)Cc3ccccn3)C2)n2c(nc1=O)CCC2.Cl (configuration not stated) to Cc1c(C2CCCN(C(=O)c3cccnc3)C2)n2c(nc1=O)CCC2 (configuration not stated), the “Percent Effect” value rises from -12.52% to 104.3%.

Going from Cc1noc(C)c1C(=O)N1CCCC(c2c(C)c(=O)nc3n2CCC3)C1 (configuration not stated) to Cc1c(C2CCCN(C(=O)c3ccncc3)C2)n2c(nc1=O)CCC2.Cl (configuration not stated), the “Percent Effect” value rises from 87.08% to 99.59%.

Compared with Cc1nn(C)cc1-c1ccnc(N(C)Cc2ccon2)n1, COCc1csc(NC(=O)NCc2ncccc2C)n1 is lower in “Percent Effect” value: 9.555% for the first, -7.53% for the second.

First: COc1cc2c(cc1OC)S(=O)(=O)N(Cc1cccc(C)c1)C2=O
Second: Cc1cccc(C(C(=O)N(C)CCc2cn[nH]c2)N(C)C)c1 (configuration not stated)
The “Percent Effect” value of the first is higher: -2.103% for the first, -40.91% for the second.

First: Cc1cc(NC(=O)CN2CCC(N3CCNC3=O)CC2)on1
Second: CC(C)(C)c1cc(NC(=O)CN2CCC(N3CCNC3=O)CC2)on1
The “Percent Effect” value of the first is higher: 131.4% for the first, 95.17% for the second.

Going from O=C(CN1CCC(N2CCNC2=O)CC1)NCC(F)(F)F to CCC(=O)N1CCC2(CC1)C(=O)N(C)CCN2Cc1csc(C)n1.O=C(O)C(F)(F)F, the “Percent Effect” value rises from -6.225% to 115.6%.

Going from CC(C)(C)c1cc(NC(=O)CN2CCCC(Cn3cncn3)C2)on1 (configuration not stated) to Cn1nc2c(cc1=O)CN(CC(=O)Nc1cc(C(C)(C)C)no1)CC2, the “Percent Effect” value rises from 1.148% to 4.087%.

First: Cc1cc(NC(=O)CN2CCc3nn(C)c(=O)cc3C2)on1
Second: Cc1nc(CN2CCN(C)C(=O)C23CCN(C(C)C)CC3)cs1.O=C(O)C(F)(F)F
The “Percent Effect” value of the first is lower: -13.84% for the first, 114.4% for the second.

Compared with COc1cc2c(cc1-c1nc3c(cnn3C(C)C3CC3)[nH]1)OCO2 (configuration not stated), CC(NS(=O)(=O)CCCC#N)c1cccc(-n2cccn2)c1 (configuration not stated) is lower in “Percent Effect” value: -2.531% for the first, -70.87% for the second.

First: COCC1CC2(CCN(C(C)=O)CC2)CN1Cc1csc(C)n1.O=C(O)C(F)(F)F (configuration not stated)
Second: CC(=O)N1CCC2(CC1)CN(C(=O)[C@@H]1CSCN1)c1ccc(Cl)cc12.O=C(O)C(F)(F)F
The “Percent Effect” value of the first is lower: -9.248% for the first, 102.4% for the second.

Going from CC(C)C(C(=O)O)c1cccc(Cl)c1 (configuration not stated) to OCC(CO)Nc1ccc2ccc(Cl)c(Cl)c2n1, the “Percent Effect” value rises from -23.59% to 21.88%.

Compared with Cl.Cl.O=C([C@@H]1CSCN1)N1CCC2(CC1)CNCc1ccccc12, Cl.Cl.O=C([C@@H]1CSCN1)N1CC2(CCNCC2)c2cc(Cl)ccc21 is higher in “Percent Effect” value: -5.878% for the first, 111% for the second.

In the case of Cl.Cl.O=C([C@H]1CCCN1)N1CC2(CCNCC2)c2cc(Cl)ccc21, the “Percent Effect” value was 99.27%.
